RTF Ca sens inh = cardiac RTF calcium desensitization; P19429+P45379; IANBD-labeled cardiac RTF, Ca2+ fluorescence; inhibition, % at 7.15 µM; 340,000 compounds, 0.12% hits;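 active = inhibition above the mean inhibition of all tested compounds plus 3 SD, cut at about 17% in these data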;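 note: assay run at fixed EC70 calcium of 1.6 mM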
Keap1 Nrf2 FP = Keap1-Nrf2 (human) interaction inhibition; Q14145; Keap1 Kelch-Nrf2 peptide fluorescence polarization, 1536-well; inhibition, % at 9.4 µM; 340,000 compounds, 0.15% hits; AID 504523; in the data active = inhibition above about 12%;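 note: human Keap1 Kelch domain with fluorescein labeled Nrf2 9mer peptide probe; 0% = neutral control wells and 100% = peptide positive control; higher means more block of Keap1 binding to Nrf2 peptide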
Target sequence (Q14145 whole entry, looked up, the tested form may be a part): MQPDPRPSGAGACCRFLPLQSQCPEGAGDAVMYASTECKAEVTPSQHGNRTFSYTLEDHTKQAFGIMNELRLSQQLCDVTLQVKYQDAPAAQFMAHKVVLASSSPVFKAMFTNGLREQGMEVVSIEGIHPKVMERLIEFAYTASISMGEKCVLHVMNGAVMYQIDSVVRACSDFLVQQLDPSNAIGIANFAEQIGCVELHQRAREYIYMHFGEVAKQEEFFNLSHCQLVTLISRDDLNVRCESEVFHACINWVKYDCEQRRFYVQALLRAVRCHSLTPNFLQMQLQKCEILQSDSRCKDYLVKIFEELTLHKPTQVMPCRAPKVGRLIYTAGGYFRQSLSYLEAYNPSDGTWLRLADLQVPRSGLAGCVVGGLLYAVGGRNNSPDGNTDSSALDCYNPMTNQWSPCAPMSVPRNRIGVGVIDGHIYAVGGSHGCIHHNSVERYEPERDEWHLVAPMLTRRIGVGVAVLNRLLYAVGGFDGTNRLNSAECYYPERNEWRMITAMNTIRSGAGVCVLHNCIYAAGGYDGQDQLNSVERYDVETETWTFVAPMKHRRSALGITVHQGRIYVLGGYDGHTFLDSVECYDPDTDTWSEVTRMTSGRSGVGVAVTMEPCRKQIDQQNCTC
eLon inh = inhibitors of E. coli Lon protease; inhibition, % at 7.94 µM; 360,000 compounds, 0.42% hits; purified E. coli Lon protease, fluorescence polarization; AID 602123; P0A9M0; in the data active = inhibition above about 13%, passing the limit was not always enough;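 note: 0% = enzyme with probe and DMSO and 100% = no enzyme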
cardiac RTF act = increases calcium sensitivity of human cardiac regulated thin filaments; IANBD-labeled TnC RTF fluorescence at EC20 calcium; 0% EC20 calcium, 100% full calcium; activation, % at 7.2 µM; P19429+P45379; 340,000 compounds, 0.24% hits;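 active = activation above the mean over all tested compounds plus 3 SD, cut at about 30% in these data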;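 note: rise in fluorescence read as greater calcium sensitivity of cardiac thin filaments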
LANA DNA inh = inhibitors of KSHV LANA C-terminal domain DNA binding | inhibition, % at 9 µM | 340,000 compounds, 0.078% hits | MBP-C-LANA/FAM-LBS DNA binding, fluorescence polarization;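 active = highest replicate inhibition at or above 60% at 9 µM, even if other replicates fall short; inactive = all replicates below 60% inhibition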;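 note: 0% = neutral control wells and 100% = 4 µM acridine orange control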
Keap1 Kelch bind = binders of human Keap1 Kelch domain; shares compounds with Keap1 Nrf2 FP; Keap1 Kelch thermal shift, delta Tm; hits give high values; max delta Tm, degrees C; 400 compounds, 8% hits; AID 651823; in the data active = max delta Tm above about 0.48 degrees C
Dye-only ctr = dye artifact in Keap1 thermal shift counter-screen; shares compounds with Keap1 Nrf2 FP; Sypro Orange dye-only thermal melt, no protein, delta Tm; top dose 26 µM; delta Tm, degrees C (no concentration beside the values); 140 tested, under 10 active;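 active = at highest dose tested, delta Tm positive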
eLon confirm = confirmation of E. coli Lon protease inhibitors. AID 602230. inhibition, % at 7.94 µM. purified E. coli Lon, fluorescence polarization. 1,400 compounds, 31% hits. shares compounds with eLon inh; in the data active = inhibition above about 16%;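 note: 0% = enzyme with probe and DMSO and 100% = no enzyme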
Active calls of the source: *; i = inactive; / = no result given; + = active, no number. Hits are enriched below; roughly 0.82% of the tested compounds scored in any of these assays.

SMILES	RTF Ca sens inh	Keap1 Nrf2 FP	eLon inh	cardiac RTF act	LANA DNA inh	Keap1 Kelch bind	eLon confirm	others
COc1ccc2noc3c2c1C(=O)c1ccccc1-3	i	106*	+	+	130*	0.04	116*	Dye-only ctr=6.2*
COc1ccc(NC(=S)N2CCN(Cc3ccc(C)cc3)CC2)cc1	6	26*	-3	0	-1	-0.07	/	Dye-only ctr=-30
CCC(=O)NC(c1ccc(OC)cc1)c1cc(Cl)c2cccnc2c1O (stereo not given)	-1	-1	-4	2	0	/	/
O=C(NC1CCSc2ccccc21)c1ccc(Cl)c(S(=O)(=O)N2CCOCC2)c1 (stereo not given)	-2	-4	4	-1	0	/	/
CC(=O)Nc1ccc(-c2ccnc3c2CC(C)(C(=O)Nc2ccc(F)c(Cl)c2)O3)cc1 (stereo not given)	/	/	7	/	/	/	/
COc1ccc(-n2c(O)c(C=Nc3ccccc3)c3ccccc3c2=O)cc1	-5	0	-4	-2	-1	/	/
Cc1snc(S(=O)(=O)/C(C#N)=N/Nc2cccc(C(F)(F)F)c2)c1C#N	0	12*	-1	-14	-2	0.19	/
CCc1nc2ccc(C(=O)N(C)CCCN(C)C)cn2c1N(C)Cc1cc2ccccc2s1	/	/	-6	/	/	/	/
N=c1c(C(=O)NC2CCCC2)cc2c(=O)n3ccccc3nc2n1C1CCCCC1	6	17*	0	0	17	-0.06	/
CCCCC[C@H](C)N1C[C@@H](COCc2ccccc2)Oc2cc(N3CCC[C@@H]3COC)ccc2S1(=O)=O	/	/	-3	/	/	/	/
O=C1c2cccc3cccc(c23)C(=O)N1c1ccc(O)cc1	-4	2	-2	8	-1	/	/
O=C(NCc1nnnn1-c1ccc(F)cc1)c1cc2ccccc2o1	/	/	-5	/	/	/	/
CCCCn1c(=O)[nH]c2nc3cc(N)ccc3nc2c1=O	i	50*	+	767*	84	-0.04	+	Dye-only ctr=-28
Cc1ccc(C2C(C(=O)c3ccco3)=C(O)C(=O)N2c2nnc(C)s2)cc1 (stereo not given)	-8	-5	8	1	2	/	/
N#CCCN(CCC#N)C(=O)C1c2ccccc2Oc2ccccc21	-22	64*	+	12	95*	-0.18	7	Dye-only ctr=-32
N#Cc1c(SCC(=O)Nc2nncs2)sc2c(O)cc(=O)[nH]c12	-12	21*	-15	-5	20	0.19	/	Dye-only ctr=-32
O=C(Cc1sc(-c2ccccc2)nc1-c1ccccc1)Nc1ccccc1	-9	-3	16*	1	0	/	9
Cc1ccc(C=C(C#N)C(=O)c2ccccc2)cc1	/	/	-5	/	/	/	/
CNc1ccc2c3c(cccc13)C(=O)N(C)C2=O	i	109*	+	+	109*	0	+
C/C(C/C(C)=C1/SC(=S)NC1=O)=C1\SC(=S)NC1=O	-6	49*	-62	-5	32	2*	/
N#C/C(=C\c1ccc(O)c(O)c1)C(=O)N1CCCC1	-3	-3	-5	7	2	/	/
CCOC(=O)C1=CC[C@@H](c2ccccc2)N(S(=O)(=O)c2ccc(C)cc2)[C@H]1C=C(C)C	/	/	4	/	/	/	/
Nc1ncnc2c1ncn2C1OCC(O)C1O (stereo not given)	/	/	-5	/	/	/	/
O=C(Cc1ccc(S(=O)(=O)N2CCOCC2)s1)Nc1nc2c(s1)CCCC2	-2	18*	-1	13	18	0.08	/
COc1cccc(NC(=S)NCc2ccc3c(c2)cc(C)n3C)c1	-14	-1	9	0	1	/	/

Screening results as filed in PubChem.
